One may read the AC50 as the midpoint of the concentration-response curve, whichever way the signal moves.

Test [1] concerns the target Estrogen receptor (Homo sapiens) (UniProt P03372). Description: OT_ER_ERaERa_0480: Odyssey Thera (OT) 8-hour HEK293T Protein-Complementation Assay for Estrogen Receptor-alpha/-alpha Homodimer (AID 2283351).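 Also: rise in fluorescence from reassembled reporter fragments on ERα LBD homodimer in nucleus or whole cell.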 The method, boiled down:
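HEK293T cells stably expressing a PCA pair of ER alpha LBD (residues 310-547) were dosed for 8 hours. The gain in fluorescence intensity, nuclear for agonists and whole-cell for antagonists, was measured by laser scanning cytometry against DMSO vehicle.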

Test [2] concerns the target T1, Estrogen receptor (Homo sapiens) + Estrogen receptor beta (Homo sapiens) (UniProt P03372+Q92731). As to the kind of experiment: OT_ER_ERaERb_0480: Odyssey Thera (OT) 8-hour HEK293T Protein-Complementation Assay for Estrogen Receptor-alpha/-beta Heterodimer (AID 2283352). Put shortly: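 Fluorescence increase from reconstituted reporter fragments, quantified by laser scanning cytometer, reflects ER-alpha/ER-beta heterodimer formation in human HEK293T cells. Exposure 8 h; positive-direction fitting against DMSO vehicle.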

Test [3] has as its target T1, Estrogen receptor (Homo sapiens) + Estrogen receptor beta (Homo sapiens). Description: OT_ER_ERaERb_1440: Odyssey Thera (OT) 24-hour HEK293T Protein-Complementation Assay for Estrogen Receptor-alpha/-beta Homodimer (AID 2283356).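 Also: heteromer of ER alpha and ER beta binding domains; hits raise reporter fluorescence and both agonists and antagonists give an increase.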 Put shortly: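 Fragment complementation between ER alpha (310-547) and ER beta (263-489) ligand-binding domains in HEK293T cells; signal read 24 h post-dosing by laser scanning cytometer. Gain of fluorescence relative to DMSO fitted.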

Test [4] has as its target Estrogen receptor beta (Homo sapiens) (UniProt Q92731). Description: OT_ER_ERbERb_0480: Odyssey Thera (OT) 8-hour HEK293T Protein-Complementation Assay for Estrogen Receptor-beta/-beta Homodimer (AID 2283357).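 Also: active means signal gain over DMSO baseline.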 Put shortly:
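Fluorescence gain from complemented reporter fragments on ER-beta LBD homodimer in HEK293T was quantified against DMSO controls after 8 h treatment, fixation in 4% formaldehyde and Draq5 staining.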

The target of test [5] is Peroxisome proliferator-activated receptor gamma (Homo sapiens) (UniProt P37231). Description: NVS_NR_hPPARg: NovaScreen (NVS) Nuclear Receptor Binding Assay for human Peroxisome Proliferator-activated Receptor gamma (PPARg) (AID 2283370). Put shortly:
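Fluorescence polarization readout of ligand binding to extracted human PPARg, measured at 2 h. Duplicate single-point screen at 25 uM, then concentration-series retesting; activity defined as signal loss versus DMSO.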

Test [6] concerns the target mouse Estrogen Receptor alpha (Era), Esr1 (gene 13982) (UniProt P19785). Description: NVS_NR_mERa: NovaScreen (NVS) Nuclear Receptor Binding Assay for mouse Estrogen Receptor alpha (Era) (AID 2283378).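 Also: hit means loss of bound radioligand signal relative to DMSO.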 The method, boiled down:
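Filter radiodetection of radioligand displacement from extracted receptor protein, measured 18 h post-dose. Single 25 uM concentration in duplicate initially, with concentration-series follow-up. Binding loss fitted relative to DMSO.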

Test [7] concerns the target Androgen Receptor/SRC-1 Co-activator, AR (gene 367) (UniProt P10275). Description: OT_AR_ARSRC1_0960: Odyssey Thera (OT) 16-hour HEK293T Protein-Complementation Assay for Androgen Receptor/SRC-1 Co-activator (AID 2283353).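 Also: actives raise the signal above DMSO so potency reflects increased AR and SRC-1 complex.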 The method, boiled down:
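Endpoint is gain-of-signal N/C fluorescence ratio in the 488 nm channel versus DMSO, from at least 400 cells per image, measured 16 h post-dosing. Cells: HEK293T stably carrying split-Venus AR/SRC-1 complementation constructs.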

Test [8] has the same target. Description: OT_AR_ARSRC1_0480: Odyssey Thera (OT) 8-hour HEK293T Protein-Complementation Assay for Androgen Receptor/SRC-1 Co-activator (AID 2283354).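 Also: hits raise the complementation signal above DMSO so AC50 marks enhancers.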 Put shortly:
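After 8 h dosing, stably expressing HEK293T cells with split-Venus AR/SRC-1 fusions were imaged (488, 635nm). The 488nm N/C ratio per image gave the endpoint, analysed in the positive direction against DMSO.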

Test [9] has as its target human Thyroid Receptor Alpha (TRa), THRA (gene 7067) (UniProt P10827). Description: NVS_NR_hTRa_Antagonist: NovaScreen (NVS) Nuclear Receptor Binding Assay for human Thyroid Receptor Alpha Antagonism (TRa) (AID 2283362).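 Also: activity is loss of signal relative to DMSO baseline.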 Put shortly:
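Actives from a duplicate 25 uM single-point screen were retested in concentration series. The cell-free antagonist-format binding assay was read by AlphaLISA chemiluminescence at 1 h, scored as signal loss relative to DMSO.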

For test [10], the target named is Agonist Androgen Response Element (ARE), AR (gene 367) (UniProt P10275). As to the kind of experiment: OT_AR_ARELUC_AG_1440: Odyssey Thera (OT) 24-hour CHO-K1 Luciferase Assay for Agonist Androgen Response Element (ARE) (AID 2283379). The method, boiled down: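 Luminescence increase above DMSO, read after a 24 h compound treatment of CHO-K1 cells expressing an androgen response element luciferase reporter, gives the single primary endpoint; concentration-response fitting used the positive direction.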
Sequence of Agonist Androgen Response Element (ARE), AR (gene 367) (P10275 whole entry, looked up): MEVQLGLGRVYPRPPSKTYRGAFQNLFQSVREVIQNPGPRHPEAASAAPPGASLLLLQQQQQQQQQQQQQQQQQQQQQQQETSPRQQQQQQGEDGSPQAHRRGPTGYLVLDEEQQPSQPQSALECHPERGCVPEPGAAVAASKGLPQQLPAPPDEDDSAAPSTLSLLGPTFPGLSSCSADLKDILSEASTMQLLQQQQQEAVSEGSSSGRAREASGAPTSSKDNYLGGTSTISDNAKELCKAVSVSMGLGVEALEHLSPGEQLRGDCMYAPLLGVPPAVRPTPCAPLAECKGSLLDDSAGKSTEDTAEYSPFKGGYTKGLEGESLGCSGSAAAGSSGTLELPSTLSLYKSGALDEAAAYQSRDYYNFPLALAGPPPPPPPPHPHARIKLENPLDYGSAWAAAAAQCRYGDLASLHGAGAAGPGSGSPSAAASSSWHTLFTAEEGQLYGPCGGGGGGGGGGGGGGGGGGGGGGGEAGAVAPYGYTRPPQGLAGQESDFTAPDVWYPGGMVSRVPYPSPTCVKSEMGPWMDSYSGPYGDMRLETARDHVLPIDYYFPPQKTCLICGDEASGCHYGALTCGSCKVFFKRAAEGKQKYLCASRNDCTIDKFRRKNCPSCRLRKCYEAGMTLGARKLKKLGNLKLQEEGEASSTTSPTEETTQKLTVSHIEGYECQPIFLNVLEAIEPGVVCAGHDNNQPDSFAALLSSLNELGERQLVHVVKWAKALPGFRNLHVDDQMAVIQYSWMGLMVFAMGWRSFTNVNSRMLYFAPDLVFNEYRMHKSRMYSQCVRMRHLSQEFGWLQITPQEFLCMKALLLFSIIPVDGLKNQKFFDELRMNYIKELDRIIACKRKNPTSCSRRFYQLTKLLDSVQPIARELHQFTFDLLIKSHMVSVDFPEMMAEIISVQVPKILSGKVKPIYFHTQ

The target of test [11] is human Peroxisome Proliferator-activated Receptor alpha (PPARa), PPARA (gene 5465) (UniProt Q07869). Description: NVS_NR_hPPARa: NovaScreen (NVS) Nuclear Receptor Binding Assay for human Peroxisome Proliferator-activated Receptor alpha (PPARa) (AID 2283359).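 Also: activity means loss of TR-FRET signal versus DMSO baseline.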 The method, boiled down:
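One-hour incubation, cell-free extracted protein, TR-FRET binding readout; signal loss vs DMSO scored. Screen: 25 uM duplicates, confirmatory dose series for actives.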

The target of test [12] is Glucocorticoid receptor (Homo sapiens) (UniProt P04150). As to the kind of experiment: NVS_NR_hGR: NovaScreen (NVS) Nuclear Receptor Binding Assay for human Glucocorticoid Receptor (GR) (AID 2283363).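 Also: activity is loss of specific radioligand binding signal relative to DMSO.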 Put shortly:
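Single-readout cell-free binding: radioligand plus extracted receptor, 16-hour dosing, filter radiodetection; 25 uM duplicate primary, concentration series secondary.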

In test [13] the target is Nuclear receptor subfamily 1 group I member 2 (Homo sapiens) (UniProt O75469). Description: NVS_NR_hPXR: NovaScreen (NVS) Nuclear Receptor Binding Assay for human Pregnane X Receptor (PXR) (AID 2283365).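 Also: a drop in FRET signal versus DMSO baseline means the compound binds.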 Put shortly: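 Human PXR binding measured by TR-FRET in a cell-free format, 2 h exposure. Single-concentration duplicates at 25 uM preceded concentration-response retests of actives; endpoint fitted positively relative to DMSO, loss of signal indicating binding.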

For test [14], the target named is rat Androgen Receptor (AR), Ar (gene 24208) (UniProt P15207). As to the kind of experiment: NVS_NR_rAR: NovaScreen (NVS) Nuclear Receptor Binding Assay for rat Androgen Receptor (AR) (AID 2283366). The method, boiled down:
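Actives from a duplicate single-concentration (25 uM) primary run went on to concentration series. Displacement of radioligand was counted by filtration and scintillation, 18 h post-dose, using prostate extracts from testosterone-pretreated rats, with DMSO as baseline.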

Inconclusive results are not listed. Calls of active or inactive are those of the source. The calls were made as follows: active = hit-call score of the fitted dose curve at least 0.9, where 1 is the maximum; inconclusive = response in the unintended direction; inactive = score below 0.9.

Sequence of Estrogen receptor beta (Homo sapiens) (Q92731 whole entry, looked up, the tested form may be a part): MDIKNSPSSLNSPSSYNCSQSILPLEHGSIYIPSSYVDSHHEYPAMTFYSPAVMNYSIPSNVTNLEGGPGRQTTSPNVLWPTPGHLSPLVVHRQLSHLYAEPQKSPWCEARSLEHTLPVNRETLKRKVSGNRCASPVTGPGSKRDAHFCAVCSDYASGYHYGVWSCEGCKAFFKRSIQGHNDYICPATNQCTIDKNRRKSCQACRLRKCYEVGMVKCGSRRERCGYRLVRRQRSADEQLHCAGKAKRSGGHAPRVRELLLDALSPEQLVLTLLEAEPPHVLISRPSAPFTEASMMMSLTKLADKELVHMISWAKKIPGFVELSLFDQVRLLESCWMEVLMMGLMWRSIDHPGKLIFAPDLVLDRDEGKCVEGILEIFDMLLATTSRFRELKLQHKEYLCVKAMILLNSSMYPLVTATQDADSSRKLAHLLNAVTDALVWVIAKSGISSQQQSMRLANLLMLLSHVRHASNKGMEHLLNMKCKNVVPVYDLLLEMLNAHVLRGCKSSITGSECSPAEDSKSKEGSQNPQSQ
Sequence of mouse Estrogen Receptor alpha (Era), Esr1 (gene 13982) (P19785 whole entry, looked up): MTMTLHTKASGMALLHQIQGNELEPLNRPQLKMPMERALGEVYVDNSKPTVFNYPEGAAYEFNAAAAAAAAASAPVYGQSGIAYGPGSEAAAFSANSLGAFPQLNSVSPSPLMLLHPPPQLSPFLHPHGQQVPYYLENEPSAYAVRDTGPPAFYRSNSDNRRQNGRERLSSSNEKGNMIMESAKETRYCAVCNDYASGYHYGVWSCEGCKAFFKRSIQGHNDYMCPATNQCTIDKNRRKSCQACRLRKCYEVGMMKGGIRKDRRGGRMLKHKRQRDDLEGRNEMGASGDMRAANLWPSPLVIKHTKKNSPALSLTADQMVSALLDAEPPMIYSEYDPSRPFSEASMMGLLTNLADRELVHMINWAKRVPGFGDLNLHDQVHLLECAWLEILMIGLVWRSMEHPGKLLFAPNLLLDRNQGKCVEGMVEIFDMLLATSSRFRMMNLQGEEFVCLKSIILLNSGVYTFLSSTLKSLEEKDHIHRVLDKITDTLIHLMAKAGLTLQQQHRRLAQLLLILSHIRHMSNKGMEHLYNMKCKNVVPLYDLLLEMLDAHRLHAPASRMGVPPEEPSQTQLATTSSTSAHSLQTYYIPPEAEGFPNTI
Sequence of Estrogen receptor (Homo sapiens) (P03372 whole entry, looked up, the tested form may be a part): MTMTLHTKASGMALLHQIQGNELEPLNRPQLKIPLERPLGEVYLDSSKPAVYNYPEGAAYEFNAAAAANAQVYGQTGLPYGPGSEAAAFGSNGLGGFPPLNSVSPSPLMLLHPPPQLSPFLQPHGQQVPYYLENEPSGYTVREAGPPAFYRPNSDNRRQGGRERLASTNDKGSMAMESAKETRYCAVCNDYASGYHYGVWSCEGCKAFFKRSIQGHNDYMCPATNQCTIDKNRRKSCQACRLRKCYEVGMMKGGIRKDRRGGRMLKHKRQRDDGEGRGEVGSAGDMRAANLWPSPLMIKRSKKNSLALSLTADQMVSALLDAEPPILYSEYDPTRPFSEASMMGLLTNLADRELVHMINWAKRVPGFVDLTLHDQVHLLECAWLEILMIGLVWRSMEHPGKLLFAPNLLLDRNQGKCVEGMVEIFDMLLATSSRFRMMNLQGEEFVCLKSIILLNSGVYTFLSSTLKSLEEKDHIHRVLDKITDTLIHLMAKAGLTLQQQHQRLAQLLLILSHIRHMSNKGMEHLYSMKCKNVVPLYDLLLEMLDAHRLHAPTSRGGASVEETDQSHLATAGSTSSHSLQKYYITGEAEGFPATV
T1 sequence (P03372 whole entry, looked up, the tested form may be a part): as above
T1 sequence (Q92731 whole entry, looked up, the tested form may be a part): as the sequence (Q92731 whole entry, looked up, the tested form may be a part) above
Sequence of Androgen Receptor/SRC-1 Co-activator, AR (gene 367) (P10275 whole entry, looked up): as the sequence (P10275 whole entry, looked up) above

As for `OCCN1CCNCC1`, the result in [1], in test [2], in test [3], in test [4] and in test [5] was inactive.

Regarding `CCCCCCCCCCCCCC(=O)O`, the call in [1], in test [2], in test [3], in [4] and in test [5] was inactive.

Take `CCCCCCCCC=O`: the compound was classed as inactive in [1], in test [2], in test [3], in test [4] and in test [6].

For `CCCCOCCOCCOCCOCCO`, the result in test [2], in test [3] and in [4] was inactive.

Regarding `OCCOCCOCCOCCO`, the result in [2], in [3] and in test [4] was inactive.

`c1ccc(CCCc2ccccn2)cc1`: the compound was classed as inactive in [1], in test [2], in test [3], in test [4] and in [5].

With `NC(=O)Nc1ccc(Cl)cc1`, the result in test [1], in [2], in test [3], in test [4] and in test [6] was inactive.

On to `CCCCCCCCCC=O`, for which the call in [1], in test [2], in [3] and in [6] was inactive.

For `O=Nc1ccc(Nc2ccccc2)cc1`, the outcome in [1], in test [3], in [5] and in [10] was inactive. Further, the concentration at half-maximal activity (AC50) in test [7] is 14.2 µM (active); in test [8], 11 µM (active); in test [9] it was 17.6 µM (active); in test [6] it was 46.4 µM (active).

On to `CCCCCCCCCCCCCOS(=O)(=O)O`, for which the outcome in test [7], in test [8], in [4], in test [13] and in test [10] was inactive. The half-maximal activity concentration (AC50) is 2.1 µM (active) in test [11], 2.94 µM (active) in [12], 1.7 µM (active) in test [14] and 0.832 µM (active) in test [5].

For the compound `CCC/C=C/C=O`, the compound was classed as inactive in [1], in [2], in test [7], in [8], in test [3] and in test [4]. The compound was classed as inactive in test [13], in test [5] and in test [10].

`CCN(CC)c1ccc2c(-c3ccccc3C(=O)O)c3ccc(=[N+](CC)CC)cc-3oc2c1`: the AC50 in test [1] was 12.2 µM (active); in test [2], 12 µM (active); in test [3], 12 µM (active); in test [4], 12.2 µM (active).

Turning to `C=C(C)C(=O)O`, the outcome in test [1], in [2] and in test [3] was inactive.

For the compound `CC(C)(N)CO`, the outcome in test [1], in [2], in test [3] and in test [4] was inactive.

Turning to `Cc1ccc(S)cc1`, the compound was classed as inactive in test [1], in [2], in [3] and in test [4].

Take `CC(=O)OCCC(C)CC(C)(C)C` (stereo unspecified): the outcome in test [1] was inactive.

As to `CCCCc1ccc(N)cc1`, the result in test [1] and in test [4] was inactive. Further, the values for the concentration at half-maximal activity (AC50) in test [2] and in test [3] were 50 µM (active) and 39.6 µM (active), respectively.

(Values after PubChem BioAssay (EPA / NIEHS).)
